Only some compounds are listed: those with a hit (about 19% of all), similar ones and a draw of the others.
HT1080 IDH1KD tx: kills HT-1080 cells with IDH1 knockdown; HT-1080 IDH1 knockdown viability, ATP luminescence, 48 h; Potency, µM (titrated, usually from 46.1 µM), without a hit: at the top dose activity, negative = toxicity, usual class: cytotoxic; hit rate 2% among 360,000; AID 686971;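 note: potency is the fitted concentration of half-maximal effect; 0% = DMSO wells and -100% = cell-free medium wells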
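CellTiter-Glo luminescence after 48 h compound exposure at 37 degrees C of IDH1-knockdown HT-1080 cells in 5% FBS RPMI. %Activity scaled between DMSO wells and cell-free media wells, with curves fitted and assigned curve classes.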
DT40 TDP1 CPT: DT40-hTDP1 cell growth loss with CPT | chicken DT40 Tdp1-/-;hTDP1 cells + 20 nM CPT, ATP luminescence, 48 h | Potency, µM (series often up to 46.2 µM), for inactives: at the highest dose activity change, negative = growth inhibition, usual class: inhibitors | hit rate 12% among 420,000; note: potency is the fitted concentration of half-maximal effect; nearly all actives have a fitted effect of over 55% in size
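Chicken DT40 Tdp1-/- cells complemented with human TDP1, 400 cells/well, exposed to compounds plus 20 nM camptothecin for at least 48 h at 37 C; viability read as ATP content by CellTiter-Glo luminescence.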
IL-1B inflam inh: blocks inflammasome-driven IL-1 beta release; activity change, % at 57.5 µM; THP-1 LPS/ATP IL-1B secretion, AlphaLISA, 16 h; hits give low values; hit rate 4.7% among 360,000; in the data active = activity change below about -50%; inconclusive = mostly about -30% to -49%
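THP-1 cells pretreated 1 hr with compounds (up to 57.5 uM final), then stimulated with LPS (250 ng/mL final) plus ATP (1.25 mM final); secreted IL-1B measured by AlphaLISA after 16 hr, decreased signal indicating inhibition.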
TDP1 cell noCPT: qHTS for Inhibitors of human tyrosyl-DNA phosphodiesterase 1 (TDP1): qHTS in cells in absence of CPT | hit rate 15% among 420,000 | Potency, µM (series often up to 46.2 µM), inactives show top-dose activity change, negative = growth inhibition, actives largely listed as inhibitors | DT40 Tdp1-/- hTDP1 cells, no CPT, ATP luminescence, 48 h | AID 686978, 2013; note: potency is the fitted concentration of half-maximal effect; nearly all actives have a fitted effect of over 55% in size
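A cellular qHTS used chicken DT40 cells lacking endogenous Tdp1 but carrying stably transfected human TDP1. Compounds were applied without camptothecin, and cell growth kinetics were judged by ATP-dependent luminescence after ≥48 hr.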
HT1080-NT tox: kills 2HG-producing HT-1080-NT fibrosarcoma cells; HT-1080-NT fibrosarcoma viability, CellTiter-Glo ATP luminescence, 48 h; hit rate 1.6% among 360,000; Potency, µM (top dose mostly 46.1 µM), inactives show at the highest dose activity, negative = less viability, hits mostly cytotoxic;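 note: NT is the 2HG producing partner of a matched IDH1 knockdown line; potency is the fitted concentration of half-maximal effect; 0% = DMSO-treated cells and -100% = media-only wells without cells; nearly all actives have a fitted effect of over 55% in size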
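750 cells/well, RPMI + 5% FBS; 2 h settle, compound pin-transfer, 48 h at 37 degrees C. CellTiter-Glo 10 min RT, luminescence. Normalized to DMSO and media-only wells.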
* marks the source's active call; other numbers are inactive results; ? = inconclusive; / = no result given. Unless noted, calls come from the whole dose curve; as a rule, active = well fitted curve in the direction sought with a large enough effect; inconclusive = small, poorly fitted or top-dose-only effect, or another doubt; inactive = no such curve, though single readings can be large; an effect the other way counts as inactive or inconclusive. Unless noted, % is set by controls: 0 for no effect and ±100 for the full control effect.

SMILES	HT1080 IDH1KD tx	DT40 TDP1 CPT	IL-1B inflam inh	TDP1 cell noCPT	HT1080-NT tox
O=C(NCc1cccs1)C1CCN(S(=O)(=O)c2cccc([N+](=O)[O-])c2)CC1	1%	5%	10	-11%	-1%
CCCCN1C(=O)C(=O)NC[C@@H]1CCCCN	-4%	-1%	-3	2%	2%
CC(C)C(=O)Nc1ccc(COc2ccccc2CN(Cc2ccccc2)C(=O)OC(C)(C)C)cc1	?	15µM*	-24	15µM*	-9%
COc1cc(=O)n2c(c1C(=O)NC(C)c1ccco1)CCN(C(=O)c1cc(C)cc(C)c1)CC2 (configuration not stated)	/	2%	/	-1%	/
N#Cc1c(N)nc(SC2CCCCC2=O)c(C#N)c1-c1ccco1 (configuration not stated)	-13%	-25%	-14	?	-10%
O=C(CSc1nnc(-c2ccc(O)cc2)n1Cc1ccco1)c1ccccc1	16%	-18%	-16	?	6%
C[C@H](CO)N1C[C@H](C)[C@@H](CN(C)S(=O)(=O)c2ccc(-c3ccccc3)cc2)OCc2cn(nn2)CCCC1=O	9%	-26%	16	?	10%
C[C@@H]1CN([C@@H](C)CO)C(=O)CCCn2nncc2CO[C@@H]1CN(C)C(=O)Nc1ccccc1	1%	8%	0	2%	4%
CC(C)N1CCN(Cc2coc3ccccc3c2=O)CC1CCO (configuration not stated)	2%	-12%	-1	3%	-4%
COc1ccc(C(=O)N2CCCC(C(=O)N3CCCCCC3)C2)cc1 (configuration not stated)	4%	-10%	9	-5%	0%
CCCNc1c(NC(=O)COc2ccc(Cl)cc2)c(=O)oc2ccccc12	-15%	?	-20	?	-11%
O=C(CN1C(=O)NC2(CCCC2)C1=O)Nc1ccccc1N1CCCCC1	-7%	-22%	-2	-2%	-1%
O=C(CSC1=NCCS1)N1CCN(c2ccc(Cl)cc2)CC1	?	?	-77*	?	-25%
Cc1c(C)n(Cc2ccccc2)c2ccc(C(=O)OCCCN(C)C)cc12	13µM*	?	-109*	21µM*	15µM*
COc1cc(NC(=O)Cc2ccc(S(=O)(=O)N3CCOCC3)s2)c(OC)cc1Cl	-15%	?	12	21µM*	-4%
CCC(=O)N1c2ccc(S(=O)(=O)NCc3ccccc3)cc2CC1C (configuration not stated)	-2%	?	0	-29%	-1%
CCN(Cc1ccccc1)S(=O)(=O)c1cc(C(=O)NC2CCCCCC2)ccc1OC	-1%	23µM*	-15	?	-6%
O=C(Nc1ccc(Cl)cn1)c1cc2c(s1)-c1ccccc1OC2	-26%	-22%	-8	-15%	-23%
CCOc1ccc2nc(NC(=O)c3cccc(N4C(=O)CCC4=O)c3)sc2c1	0%	-20%	-9	?	11%
CN1CCCN(C(=O)c2cccc3ccccc23)CC1	0%	2%	2	7%	0%
O=C(CN1C(=O)c2cccc3cccc1c23)Nc1ccccc1Br	/	-11%	/	-12%	/
O=C(Nc1cccc(S(=O)(=O)N2CCCCC2)c1)c1ccc(S(=O)(=O)C(F)F)cc1	-15%	?	-82*	?	0%
O=c1c2ccccc2nc2n1C(CSCc1ccc(Cl)cc1)CS2 (configuration not stated)	-18%	10µM*	-12	16µM*	-15%
Cc1nc(SCc2ccccc2F)c2oc3ccccc3c2n1	-14%	3%	-6	13µM*	-8%
Cc1ccc(S(=O)(=O)N2CCCCC2)cc1NC(=O)CSc1ccc2c(c1)OCCO2	-9%	23µM*	-8	?	-3%
SMILES	HT1080 IDH1KD tx	DT40 TDP1 CPT	IL-1B inflam inh	TDP1 cell noCPT	HT1080-NT tox
OC(COCc1cccs1)CN1CCN(c2cccc(Cl)c2)CC1 (configuration not stated)	-8%	-78%	?	-90%	-4%
O=C1COc2ccc(-c3cc(-c4ccccc4)c4c(n3)-c3ccccc3OC4)cc2N1	/	13µM*	/	9.2µM*	/
O=C(NCCc1c[nH]c2ccccc12)Nc1ccccc1C(F)(F)F	/	23µM*	/	?	/
COc1ccc(-n2c(=O)c(-c3ccccc3)nc3cnc(N4CCOCC4)nc32)cc1	/	11%	/	8%	/
CC(=O)c1cccc(NC(=O)CSc2nc(N3CCCCC3)nc(N3CCCCC3)n2)c1	27%	-1%	19	26µM*	-4%
N#CCCn1c(=O)c(CCc2ccccc2)nc2cnc(Oc3ccccc3)nc21	/	3%	/	?	/
Cc1ccccc1S(=O)Cc1ccc(C(=O)NCc2ccccc2Cl)o1 (configuration not stated)	/	21µM*	/	?	/
CN(c1ccc(F)cc1)S(=O)(=O)N1CCCC(C(=O)NCc2cccc(Br)c2)C1 (configuration not stated)	/	15µM*	/	12µM*	/
CSc1nc(N)c(C(=O)NC2CCCCC2)s1	-3%	-26%	-6	?	0%
CN(C)c1ccc(C=c2c3ccccc3n3c2cc(-c2ccc(Cl)cc2)[n+]3C)cc1	?	4.1µM*	-119*	4.6µM*	?
Cc1c(N=NC2=C(O)CCCC2=O)c(=O)n(-c2ccccc2)n1C	-26%	?	8	?	-11%
O=C(NCc1nnnn1-c1ccc(Cl)cc1)c1ccc(Br)o1	5%	2%	-7	-29%	-1%
COc1ccc(C)cc1NC(=O)COc1cc(=O)n(C)c2ccccc12	/	-20%	/	-21%	/
CC(C)(C)c1ccc(Cn2nnc3c(=O)[nH]c(C4CCCN(C(=O)Cc5cccs5)C4)nc32)cc1 (configuration not stated)	?	23µM*	-19	?	?
Cc1ccc(C(=O)CSc2nnc3ccc4ccccc4n23)cc1	/	?	/	16µM*	/
COc1ccc(-c2ccnc3c(C(=O)O)cnn23)cc1	0%	-2%	-11	4%	19%
Cc1ccccc1CC(=O)N1CCCC1	0%	-10%	1	-13%	-3%
Cc1cc(C(F)(F)F)nn1CC(=O)NCc1cccs1	-2%	-13%	1	-16%	-3%
Cc1cc(NC(=O)C2CCN(S(=O)(=O)c3ccc(Br)s3)CC2)ccc1Br	/	?	/	16µM*	/
COc1ccccc1CN(C)CC(=O)NC1CCCc2ccccc21 (configuration not stated)	-19%	15µM*	4	?	-7%
Cc1ccc(S(=O)(=O)Nc2cc(Cl)ccc2-n2cncn2)cc1	9%	1%	31	5%	8%
Cc1ccc2[nH]c(=O)c(CN(CC3CCCO3)C(=S)NCc3ccco3)cc2c1 (configuration not stated)	-3%	?	?	21µM*	0%
C=C1C(=O)[C@@]23[C@H](O)C[C@@H]4C(C)(C)CC[C@H](O)[C@]4(C)[C@@H]2C[C@H](O)[C@@H]1[C@H]3O	?	3.3µM*	?	?	-29%
Cc1cc(/C=N\NC(=O)COc2cccc3cccnc23)c(C)n1-c1ccccc1	-9%	?	-4	-20%	4%
O=C(NCc1ccccc1)c1ccc(N2CCC3(CC2)CC(c2ccc(Cl)cc2)=NO3)c([N+](=O)[O-])c1	-1%	6.5µM*	?	?	-4%

Compound activity as filed in PubChem BioAssay.
